“And” between values parts separate entries of the source, which are not always exact repeats. Equal entries are not always repeated. Hit rate of the full screen: of about 5,500 compounds, about 2,000 (36%) were called active. Not shown: some 18% with an inconclusive outcome. Rule as the data show it: active = normalized growth mostly below about 0.91 (no sharp cut-off); inconclusive = no clear call, values can overlap the other calls; inactive = mostly above about 0.92. The list shows a part of the results.
Assay: chemical genetic growth profiling, strain panel (AID 1159580);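 also: tested at 20 µM; growth read once vehicle control cultures reached saturation at 30 °C; 1 = growth at the plate median or of vehicle wells; lower values mean less growth of the strain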
Conditions: growth OD

Measured: normalized growth

COc1c2c(cc3c1OCO3)CC[N+](C)=C2
inactive: S. cerevisiae deletion strains, locus YAL013W, strain DEP1, stronger effect = lower value 1 | S. cerevisiae deletion strains, locus YAL021C, strain ccr4, stronger effect = lower value 0.977 | S. cerevisiae deletion strains, locus YAL026C, strain drs2, stronger effect = lower value 0.995 | S. cerevisiae deletion strains, locus YAL030W, strain snc1, stronger effect = lower value 0.994 | S. cerevisiae deletion strains, locus YBL061C, strain skt5, stronger effect = lower value 1.01 | S. cerevisiae deletion strains, locus YBR009C, strain hhf1, stronger effect = lower value 0.984 | S. cerevisiae deletion strains, locus YBR021W, strain FUR4, stronger effect = lower value 1.02 | S. cerevisiae deletion strains, locus YBR023C, strain chs3, stronger effect = lower value 1.01 | S. cerevisiae deletion strains, locus YBR171W, strain sec66, stronger effect = lower value 0.997 | S. cerevisiae deletion strains, locus YBR229C, strain ROT2, stronger effect = lower value 0.999 | S. cerevisiae deletion strains, locus YBR231C, strain swc5, stronger effect = lower value 1.03 | S. cerevisiae deletion strains, locus YBR279W, strain paf1, stronger effect = lower value 1 | S. cerevisiae deletion strains, locus YCL011C, strain gbp2, stronger effect = lower value 0.986 | S. cerevisiae deletion strains, locus YCL016C, strain dcc1, stronger effect = lower value 0.974 | S. cerevisiae deletion strains, locus YCL029C, strain bik1, stronger effect = lower value 0.993 | S. cerevisiae deletion strains, locus YCL069W, strain vba3, stronger effect = lower value 0.99 | S. cerevisiae deletion strains, locus YCR088W, strain abp1, stronger effect = lower value 1 | S. cerevisiae deletion strains, locus YDL005C, strain med2, stronger effect = lower value 1 | S. cerevisiae deletion strains, locus YDL035C, strain GPR1, stronger effect = lower value 1.01 | S. cerevisiae deletion strains, locus YDL040C, strain nat1, stronger effect = lower value 1.01 | S. cerevisiae deletion strains, locus YDL074C, strain BRE1, stronger effect = lower value 1.04 | S. cerevisiae deletion strains, locus YDL101C, strain DUN1, stronger effect = lower value 1.02 | S. cerevisiae deletion strains, locus YDL134C, strain PPH21, stronger effect = lower value 1.05 | S. cerevisiae deletion strains, locus YDL185W, strain tfp1, stronger effect = lower value 1.01 | S. cerevisiae deletion strains, locus YDL192W, strain arf1, stronger effect = lower value 1 | S. cerevisiae deletion strains, locus YDR001C, strain nth1, stronger effect = lower value 0.977 | S. cerevisiae deletion strains, locus YDR069C, strain doa4, stronger effect = lower value 1.01 | S. cerevisiae deletion strains, locus YDR101C, strain arx1, stronger effect = lower value 1 | S. cerevisiae deletion strains, locus YDR137W, strain rgp1, stronger effect = lower value 1 | S. cerevisiae deletion strains, locus YDR150W, strain NUM1, stronger effect = lower value 0.993 | S. cerevisiae deletion strains, locus YDR159W, strain sac3, stronger effect = lower value 1.08 | S. cerevisiae deletion strains, locus YDR162C, strain NBP2, stronger effect = lower value 1.05 | S. cerevisiae deletion strains, locus YDR195W, strain ref2 1.01 | S. cerevisiae deletion strains, locus YDR297W, strain sur2, stronger effect = lower value 1.02 | S. cerevisiae deletion strains, locus YDR318W, strain mcm21, stronger effect = lower value 1 | S. cerevisiae deletion strains, locus YDR334W, strain swr1, stronger effect = lower value 0.991 | S. cerevisiae deletion strains, locus YDR335W, strain msn5, stronger effect = lower value 0.996 | S. cerevisiae deletion strains, locus YDR388W, stronger effect = lower value 0.994 | S. cerevisiae deletion strains, locus YDR392W, strain spt3, stronger effect = lower value 0.93 | S. cerevisiae deletion strains, locus YDR502C, strain sam2, stronger effect = lower value 1.01 | S. cerevisiae deletion strains, locus YEL003W, strain gim4, stronger effect = lower value 1 | S. cerevisiae deletion strains, locus YEL037C, strain rad23, stronger effect = lower value 0.986 | S. cerevisiae deletion strains, locus YEL061C, strain CIN8 (second series), stronger effect = lower value 0.998 | S. cerevisiae deletion strains, locus YER015W, strain faa2, stronger effect = lower value 0.998 | S. cerevisiae deletion strains, locus YER016W, strain bim1, stronger effect = lower value 1.01 | S. cerevisiae deletion strains, locus YER110C, stronger effect = lower value 1.01 | S. cerevisiae deletion strains, locus YER111C, strain swi4, stronger effect = lower value 1 | S. cerevisiae deletion strains, locus YER155C, strain BEM2 (second series), stronger effect = lower value 1.06 | S. cerevisiae deletion strains, locus YER155C, strain BEM2, stronger effect = lower value 0.976 | S. cerevisiae deletion strains, locus YER167W, strain BCK2, stronger effect = lower value 0.997 | S. cerevisiae deletion strains, locus YFR010W, strain ubp6, stronger effect = lower value 0.996 | S. cerevisiae deletion strains, locus YGL078C, strain dbp3, stronger effect = lower value 1.04 | S. cerevisiae deletion strains, locus YGL086W, strain mad1, stronger effect = lower value 1.01 | S. cerevisiae deletion strains, locus YGL167C, strain pmr1, stronger effect = lower value 0.993 | S. cerevisiae deletion strains, locus YGL173C, strain kem1, stronger effect = lower value 1.02 | S. cerevisiae deletion strains, locus YGL227W, strain vid30, stronger effect = lower value 0.999 | S. cerevisiae deletion strains, locus YGL240W, strain doc1, stronger effect = lower value 1.02 | S. cerevisiae deletion strains, locus YGL248W, strain PDE1, stronger effect = lower value 1.03 | S. cerevisiae deletion strains, locus YGL253W, strain hxk2, stronger effect = lower value 1 | S. cerevisiae deletion strains, locus YGR078C, strain PAC10, stronger effect = lower value 0.987 | S. cerevisiae deletion strains, locus YGR135W, strain pre9, stronger effect = lower value 1.03 | S. cerevisiae deletion strains, locus YGR252W, strain gcn5, stronger effect = lower value 1.05 | S. cerevisiae deletion strains, locus YHR013C, strain ard1, stronger effect = lower value 0.974 | S. cerevisiae deletion strains, locus YHR027C, strain rpn1, stronger effect = lower value 0.981 | S. cerevisiae deletion strains, locus YHR030C, strain SLT2, stronger effect = lower value 0.989 | S. cerevisiae deletion strains, locus YHR079C, strain IRE1 (second series), stronger effect = lower value 1.01 | S. cerevisiae deletion strains, locus YHR079C, strain IRE1, stronger effect = lower value 1 | S. cerevisiae deletion strains, locus YHR094C, strain hxt1, stronger effect = lower value 1 | S. cerevisiae deletion strains, locus YHR129C, strain ARP1, stronger effect = lower value 1 | S. cerevisiae deletion strains, locus YHR142W, strain chs7, stronger effect = lower value 0.982 | S. cerevisiae deletion strains, locus YHR200W, strain rpn10, stronger effect = lower value 0.998 | S. cerevisiae deletion strains, locus YIL066C, strain RNR3, stronger effect = lower value 1 | S. cerevisiae deletion strains, locus YIL073C, strain SPO22, stronger effect = lower value 1.06 | S. cerevisiae deletion strains, locus YIL125W, strain kgd1, stronger effect = lower value 0.995 | S. cerevisiae deletion strains, locus YIR030C, strain dcg1, stronger effect = lower value 1.01 | S. cerevisiae deletion strains, locus YJL092W, strain hpr5, stronger effect = lower value 0.988 | S. cerevisiae deletion strains, locus YJL095W, strain BCK1 (second series), stronger effect = lower value 1 | S. cerevisiae deletion strains, locus YJL095W, strain BCK1, stronger effect = lower value 1.05 and 0.977 | S. cerevisiae deletion strains, locus YJL115W, strain asf1, stronger effect = lower value 0.977 | S. cerevisiae deletion strains, locus YJL129C, strain trk1, stronger effect = lower value 1.01 | S. cerevisiae deletion strains, locus YJL134W, strain LCB3, stronger effect = lower value 0.994 | S. cerevisiae deletion strains, locus YJL154C, strain vps35, stronger effect = lower value 0.985 | S. cerevisiae deletion strains, locus YJL164C, strain tpk1, stronger effect = lower value 0.965 | S. cerevisiae deletion strains, locus YJL166W, strain qcr8, stronger effect = lower value 1.01 | S. cerevisiae deletion strains, locus YJL168C, strain set2, stronger effect = lower value 1.01 | S. cerevisiae deletion strains, locus YJL187C, strain SWE1 (second series), stronger effect = lower value 1.04 | S. cerevisiae deletion strains, locus YJL187C, strain SWE1, stronger effect = lower value 1.02 | S. cerevisiae deletion strains, locus YJR043C, strain POL32, stronger effect = lower value 0.99 | S. cerevisiae deletion strains, locus YJR066W, strain TOR1, stronger effect = lower value 0.886 | S. cerevisiae deletion strains, locus YKL009W, strain mrt4, stronger effect = lower value 1.04 | S. cerevisiae deletion strains, locus YKL068W, stronger effect = lower value 0.996 | S. cerevisiae deletion strains, locus YKL085W, strain MDH1 (second series), stronger effect = lower value 1.01 | S. cerevisiae deletion strains, locus YKL085W, strain MDH1, stronger effect = lower value 1.01 | S. cerevisiae deletion strains, locus YKL160W, strain elf1, stronger effect = lower value 0.977 | S. cerevisiae deletion strains, locus YKL190W, strain CNB1, stronger effect = lower value 1 | S. cerevisiae deletion strains, locus YKR001C, strain vps1, stronger effect = lower value 1.02 | S. cerevisiae deletion strains, locus YKR026C, strain gcn3, stronger effect = lower value 0.993 | S. cerevisiae deletion strains, locus YKR091W, strain srl3, stronger effect = lower value 0.99 | S. cerevisiae deletion strains, locus YLL001W, strain dnm1, stronger effect = lower value 1 | S. cerevisiae deletion strains, locus YLL026W, stronger effect = lower value 1 | S. cerevisiae deletion strains, locus YLL041C, strain sdh2, stronger effect = lower value 0.984 | S. cerevisiae deletion strains, locus YLR027C, strain aat2, stronger effect = lower value 1.01 | S. cerevisiae deletion strains, locus YLR039C, strain RIC1, stronger effect = lower value 1.1 | S. cerevisiae deletion strains, locus YLR058C, strain SHM2, stronger effect = lower value 1.02 | S. cerevisiae deletion strains, locus YLR102C, strain apc9, stronger effect = lower value 1 | S. cerevisiae deletion strains, locus YLR113W, strain HOG1, stronger effect = lower value 0.978 | S. cerevisiae deletion strains, locus YLR221C, strain rsa3, stronger effect = lower value 1.04 | S. cerevisiae deletion strains, locus YLR258W, strain gsy2, stronger effect = lower value 1.02 | S. cerevisiae deletion strains, locus YLR262C, strain YPT6 (second series), stronger effect = lower value 0.995 | S. cerevisiae deletion strains, locus YLR262C, strain YPT6, stronger effect = lower value 1.12 | S. cerevisiae deletion strains, locus YLR268W, strain sec22, stronger effect = lower value 0.999 | S. cerevisiae deletion strains, locus YLR320W, strain mms22, stronger effect = lower value 1.06 | S. cerevisiae deletion strains, locus YLR342W, strain FKS1, stronger effect = lower value 1.01 | S. cerevisiae deletion strains, locus YLR357W, strain rsc2, stronger effect = lower value 0.968 | S. cerevisiae deletion strains, locus YLR370C, strain arc18, stronger effect = lower value 1 | S. cerevisiae deletion strains, locus YLR371W, strain rom2, stronger effect = lower value 1.01 | S. cerevisiae deletion strains, locus YLR384C, strain iki3, stronger effect = lower value 0.999 | S. cerevisiae deletion strains, locus YLR418C, strain cdc73, stronger effect = lower value 1.03 | S. cerevisiae deletion strains, locus YML016C, strain PPZ1, stronger effect = lower value 1.01 | S. cerevisiae deletion strains, locus YML032C, strain rad52, stronger effect = lower value 0.999 | S. cerevisiae deletion strains, locus YML120C, strain ndi1, stronger effect = lower value 0.977 | S. cerevisiae deletion strains, locus YML124C, strain tub3, stronger effect = lower value 1.01 | S. cerevisiae deletion strains, locus YMR058W, strain fet3, stronger effect = lower value 1 | S. cerevisiae deletion strains, locus YMR078C, strain ctf18, stronger effect = lower value 1 | S. cerevisiae deletion strains, locus YMR125W, strain sto1, stronger effect = lower value 0.923 | S. cerevisiae deletion strains, locus YMR129W, stronger effect = lower value 0.996 | S. cerevisiae deletion strains, locus YMR205C, strain PFK2, stronger effect = lower value 0.975 | S. cerevisiae deletion strains, locus YMR223W, strain ubp8, stronger effect = lower value 1.02 | S. cerevisiae deletion strains, locus YMR231W, strain pep5, stronger effect = lower value 1.01 | S. cerevisiae deletion strains, locus YMR307W, strain GAS1, stronger effect = lower value 1.03 | S. cerevisiae deletion strains, locus YNL067W, strain RPL9B, stronger effect = lower value 1.03 | S. cerevisiae deletion strains, locus YNL071W, strain lat1, stronger effect = lower value 0.998 | S. cerevisiae deletion strains, locus YNL183C, strain NPR1, stronger effect = lower value 0.923 | S. cerevisiae deletion strains, locus YNL209W, strain ssb2, stronger effect = lower value 0.992 | S. cerevisiae deletion strains, locus YNL233W, strain BNI4, stronger effect = lower value 1.01 | S. cerevisiae deletion strains, locus YNL248C, strain rpa49, stronger effect = lower value 0.924 | S. cerevisiae deletion strains, locus YNL250W, strain rad50, stronger effect = lower value 1.03 | S. cerevisiae deletion strains, locus YNL271C, strain bni1, stronger effect = lower value 1.03 | S. cerevisiae deletion strains, locus YNL298W, strain CLA4, stronger effect = lower value 0.992 | S. cerevisiae deletion strains, locus YNL307C, strain MCK1, stronger effect = lower value 1.01 | S. cerevisiae deletion strains, locus YNL322C, strain KRE1 (second series), stronger effect = lower value 0.997 | S. cerevisiae deletion strains, locus YNR049C, strain mso1, stronger effect = lower value 0.979 | S. cerevisiae deletion strains, locus YNR052C, strain pop2, stronger effect = lower value 1.01 | S. cerevisiae deletion strains, locus YOL012C, strain htz1 0.651 | S. cerevisiae deletion strains, locus YOL147C, strain pex11, stronger effect = lower value 1 | S. cerevisiae deletion strains, locus YOR001W, strain rrp6, stronger effect = lower value 1.03 | S. cerevisiae deletion strains, locus YOR061W, strain CKA2, stronger effect = lower value 1.01 | S. cerevisiae deletion strains, locus YOR069W, strain VPS5, stronger effect = lower value 1 | S. cerevisiae deletion strains, locus YOR070C, strain gyp1, stronger effect = lower value 1.02 | S. cerevisiae deletion strains, locus YOR080W, strain dia2, stronger effect = lower value 1.02 | S. cerevisiae deletion strains, locus YOR083W, strain WHI5, stronger effect = lower value 0.97 | S. cerevisiae deletion strains, locus YOR106W, strain vam3, stronger effect = lower value 0.937 | S. cerevisiae deletion strains, locus YOR136W, strain idh2, stronger effect = lower value 1.03 | S. cerevisiae deletion strains, locus YOR144C, strain elg1, stronger effect = lower value 1 | S. cerevisiae deletion strains, locus YOR184W, strain ser1, stronger effect = lower value 0.996 | S. cerevisiae deletion strains, locus YOR231W, strain MKK1, stronger effect = lower value 0.994 | S. cerevisiae deletion strains, locus YOR265W, strain rbl2, stronger effect = lower value 0.996 | S. cerevisiae deletion strains, locus YOR270C, strain vph1, stronger effect = lower value 0.991 | S. cerevisiae deletion strains, locus YOR290C, strain snf2, stronger effect = lower value 0.919 | S. cerevisiae deletion strains, locus YOR316C, strain cot1, stronger effect = lower value 1.01 | S. cerevisiae deletion strains, locus YPL051W, strain arl3, stronger effect = lower value 1.03 | S. cerevisiae deletion strains, locus YPL078C, strain atp4, stronger effect = lower value 0.952 | S. cerevisiae deletion strains, locus YPL106C, strain sse1, stronger effect = lower value 0.972 | S. cerevisiae deletion strains, locus YPL240C, strain hsp82, stronger effect = lower value 1.01 | S. cerevisiae deletion strains, locus YPL256C, strain CLN2, stronger effect = lower value 0.975 | S. cerevisiae deletion strains, locus YPR119W, strain clb2, stronger effect = lower value 1.01 | S. cerevisiae deletion strains, locus YPR141C, strain kar3, stronger effect = lower value 1.01 | S. cerevisiae deletion strains, locus YPR163C, strain tif3, stronger effect = lower value 1.02 | S. cerevisiae deletion strains, locus YPR167C, strain met16, stronger effect = lower value 1.01 | S. cerevisiae deletion strains, strain wtn01, stronger effect = lower value 1 | S. cerevisiae strains, strain wild type, stronger effect = lower value 1

— PubChem BioAssay AID1159580 (chemical genetic matrix, 2015)
